Data from PubChem BioAssay (Tox21).
Inconclusive results are not listed. Activity calls are given as the source filed them. The call rests on the fitted dose curve; in most records, active means well fitted inhibition curve with a large enough effect in the repeat runs; inconclusive means weak or mixed curves; inactive means flat fitted curve, though single readings scatter.

The compounds below were run against Voltage-gated inwardly rectifying potassium channel KCNH2 (Homo sapiens) (UniProt Q12809) (assay: Human Ether-a-go-go-Related Gene (hERG) channel small molecule antagonists: fluorescence cell-based qHTS assay (AID 1671200; further: nearly all actives have a fitted effect of over 50% in size)). Conditions: hERG-U2OS cells, FluxOR thallium flux fluorescence; series mostly up to 76.8 µM.
Method in brief: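 hERG-U2OS cells plated overnight at 37 C, loaded with FluxOR II dye 1 h at RT in dark; after 10 min, thallium stimulus added. Fluorescence (480/540 nm) read kinetically for 2 min at 1 s intervals.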

Sequence of Voltage-gated inwardly rectifying potassium channel KCNH2 (Homo sapiens) (Q12809 whole entry, looked up): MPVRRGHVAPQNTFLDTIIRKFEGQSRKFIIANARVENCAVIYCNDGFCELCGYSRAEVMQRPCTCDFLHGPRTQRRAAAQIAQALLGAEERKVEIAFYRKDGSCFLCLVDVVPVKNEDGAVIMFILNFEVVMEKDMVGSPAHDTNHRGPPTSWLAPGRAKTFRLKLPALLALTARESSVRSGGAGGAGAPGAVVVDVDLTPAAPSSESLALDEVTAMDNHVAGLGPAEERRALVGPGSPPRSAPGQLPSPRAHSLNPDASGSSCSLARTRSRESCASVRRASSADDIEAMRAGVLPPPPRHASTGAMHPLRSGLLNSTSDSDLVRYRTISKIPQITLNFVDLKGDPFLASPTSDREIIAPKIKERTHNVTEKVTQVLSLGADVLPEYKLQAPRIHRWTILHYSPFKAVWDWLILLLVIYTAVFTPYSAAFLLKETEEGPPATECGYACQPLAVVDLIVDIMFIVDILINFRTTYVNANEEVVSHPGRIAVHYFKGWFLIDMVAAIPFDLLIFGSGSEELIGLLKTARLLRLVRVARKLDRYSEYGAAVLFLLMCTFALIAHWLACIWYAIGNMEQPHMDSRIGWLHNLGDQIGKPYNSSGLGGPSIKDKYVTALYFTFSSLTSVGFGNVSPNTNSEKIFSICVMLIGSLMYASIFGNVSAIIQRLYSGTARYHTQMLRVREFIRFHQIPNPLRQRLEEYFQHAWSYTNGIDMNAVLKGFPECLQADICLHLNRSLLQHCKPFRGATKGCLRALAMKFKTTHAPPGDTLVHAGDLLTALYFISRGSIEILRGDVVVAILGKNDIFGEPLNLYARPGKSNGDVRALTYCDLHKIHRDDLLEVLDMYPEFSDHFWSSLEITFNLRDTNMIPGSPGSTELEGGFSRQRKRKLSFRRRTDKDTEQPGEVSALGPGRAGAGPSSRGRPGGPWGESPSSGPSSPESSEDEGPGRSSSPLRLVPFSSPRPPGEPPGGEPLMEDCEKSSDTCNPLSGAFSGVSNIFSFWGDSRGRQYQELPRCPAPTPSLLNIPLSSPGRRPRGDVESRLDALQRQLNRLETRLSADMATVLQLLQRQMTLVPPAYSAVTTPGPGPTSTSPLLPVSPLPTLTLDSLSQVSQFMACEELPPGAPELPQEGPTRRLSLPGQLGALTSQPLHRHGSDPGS

SMILES | outcome
O=c1[nH]c(=O)n([C@H]2CCCO2)cc1F | inactive
C=CCNC(N)=S | inactive
c1ccc2c(c1)ccc1ccccc12 | inactive
CC(=O)OCC(=O)[C@@]12N=C(C)O[C@@H]1C[C@H]1[C@@H]3CCC4=CC(=O)C=C[C@]4(C)[C@H]3[C@@H](O)C[C@@]12C | inactive
Cc1ccc2oc(=O)ccc2c1 | inactive
CCC(O)OC(O)CC (centres undefined) | inactive
O=C(O)c1ccc(C(=O)O)cc1 | inactive
CCCCCC1=CCCC1=O | inactive
CCCCC(CC)COC(=O)CCCCC(=O)OCC(CC)CCCC (centres undefined) | inactive
CCCCCC(N)=O | inactive
CC(=O)c1ccccc1 | inactive
CSCCC=O | inactive
Cc1ccc(N(C)C)cc1 | inactive
CCCCCCCC(=O)OC | inactive
CCc1cccc(C)c1N | inactive
OCC(CO)(CBr)CBr | inactive
CN(C)CCCN | inactive
O=S1(=O)CC=CC1 | inactive
CC(C)(C)[C@@H](O)[C@@H](Cc1ccc(Cl)cc1)n1cncn1 | inactive
C#CCN(C)Cc1ccccc1 | inactive
C[Si](O[Si](C)(C)C)O[Si](C)(C)C | inactive
Oc1cccc2ccccc12 | inactive
CCCCCC/C(C=O)=C\c1ccccc1 | inactive
CCCCCCCCCCCCCCO | inactive
Nc1cc([N+](=O)[O-])ccc1O | inactive
O=C(O)c1cc(O)c(O)c(O)c1 | inactive
O=C(O)c1ccc2c(c1)C(=O)OC2=O | inactive
O=C(Oc1ccccc1)c1ccccc1 | inactive
OC[C@H]1O[C@@](CO)(O[C@H]2O[C@H](CO)[C@@H](O)[C@H](O)[C@H]2O)[C@@H](O)[C@@H]1O | inactive
